Test results reported in PubChem BioAssay AID1159580 (chemical genetic matrix, 2015).
The campaign covered roughly 5,500 compounds. About 2,000 (36%) were called active. Not shown: some 18% with an inconclusive outcome. Rule as the data show it: active = normalized growth mostly below about 0.91 (no sharp cut-off); inconclusive = no clear call, values can overlap the other calls; inactive = mostly above about 0.92. Some of the results follow.

Assay: chemical genetic growth profiling, strain panel (AID 1159580);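 also: tested at 20 µM; growth read once vehicle control cultures reached saturation at 30 °C; 1 = growth at the plate median or of vehicle wells; lower values mean less growth of the strain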
Conditions: S. cerevisiae deletion strains, growth OD

Measured: normalized growth

COc1ccc(/C=C2\CC/C(=C\c3ccc(OC)c(OC)c3)C2=O)cc1OC
inactive: locus YAL013W, strain DEP1, stronger effect = lower value 0.988 | locus YBR229C, strain ROT2, stronger effect = lower value 0.998 | locus YCL061C, strain MRC1, stronger effect = lower value 0.996 | locus YDL101C, strain DUN1, stronger effect = lower value 0.974 | locus YDL134C, strain PPH21, stronger effect = lower value 1.02 | locus YDR150W, strain NUM1, stronger effect = lower value 0.904 | locus YEL061C, strain CIN8, stronger effect = lower value 0.986 | locus YGR078C, strain PAC10, stronger effect = lower value 0.978 | locus YGR229C, strain SMI1, stronger effect = lower value 1 | locus YHR030C, strain SLT2, stronger effect = lower value 0.902 | locus YHR087W, strain rtc3, stronger effect = lower value 0.977 | locus YJL187C, strain SWE1, stronger effect = lower value 1.01 | locus YJR043C, strain POL32, stronger effect = lower value 0.966 | locus YJR075W, strain HOC1, stronger effect = lower value 1.03 | locus YLR039C, strain RIC1, stronger effect = lower value 0.936 | locus YLR058C, strain SHM2 (second series), stronger effect = lower value 1.01 | locus YLR085C, strain ARP6, stronger effect = lower value 0.989 | locus YLR262C, strain YPT6, stronger effect = lower value 0.964 | locus YML094W, strain GIM5, stronger effect = lower value 1.03 | locus YMR219W, strain ESC1, stronger effect = lower value 0.995 | locus YMR263W, strain SAP30, stronger effect = lower value 0.973 | locus YMR307W, strain GAS1, stronger effect = lower value 0.817 | locus YNL128W, strain TEP1, stronger effect = lower value 0.997 | locus YNL153C, strain GIM3, stronger effect = lower value 0.989 | locus YNL298W, strain CLA4 (second series), stronger effect = lower value 0.987 | locus YNL322C, strain KRE1, stronger effect = lower value 0.999 | locus YNR030W, strain Alg12, stronger effect = lower value 0.974 | locus YPL055C, strain LGE1, stronger effect = lower value 0.907 | locus YPL241C, strain CIN2, stronger effect = lower value 0.974 | locus YPR135W, strain CTF4, stronger effect = lower value 0.919
